Composite z-score, z-score and composite Z-score data for 8 compounds are collected here from PubChem BioAssay.

Activity calls are given as the source filed them.

The test system of test [1] is Human papillomavirus type 1a protein E7 (residues 44-93). Put plainly: small molecules binding HPV E7 44-93 – biochemical, small-molecule microarray, residues 44-93, 635 nm fluorescence, primary screen (AID 1108).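 Also: E7 fragment applied at 1 µg/mL in TBST for 1 h at 4 C; score combines spot fluorescence with its signal to noise ratio.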 To be noted: fluorescence 635 nm, higher = more signal.
A short description of test [2]: hepatitis C replication reporter changes, two-sided – Huh7 cells, luciferase reporter, HCV replication inhibitor project, primary screen (AID 1109).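 Also: huh7 hepatoma cells harbouring a luciferase neomycin HCV replicon reporter; luciferase luminescence as measure of HCV replicon replication; test concentration not given here.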 To be noted: Huh7 HCV replicon luciferase reporter, 48 h; higher = more signal.
Test [3] concerns the target Left-right determination factor 2 (Homo sapiens) (UniProt O00292). Briefly: small molecules binding LEFTY2 protein – biochemical, small-molecule microarray, 635 nm fluorescence scan, primary screen (AID 1110). To be noted: higher = more signal.
The target in test [4] is Calmodulin-1 (Homo sapiens) (UniProt P0DP23). Briefly: small molecules binding calmodulin-1 with EGTA – biochemical, small-molecule microarray, Cy5-labelled CALM1, profiling panel (AID 1111).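 Also: labelled calmodulin applied in Tris saline Tween buffer holding calcium plus EGTA and DTT.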 The following applies: Cy5-CALM1 binding fluorescence, higher = more signal.
Test [5] shares this target. Briefly: small molecules binding Ca-loaded calmodulin-1 – biochemical, small-molecule microarray, Cy5-labelled CALM1, plus calcium, artefact control for SMM control-protein annotation, profiling panel (AID 1112).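 Also: score merges spot fluorescence with signal to noise from triplicate slides.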 To be noted: Cy5-CALM1 binding fluorescence, higher = more signal.
The nature of test [6]: probe aWnt5a binding to arrayed compounds – biochemical, biotinylated probe, 635/667 nm fluorescence, primary screen (AID 1113).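 Also: score merges 667 nm fluorescence intensity with signal-to-noise per printed feature.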 The following applies: small-molecule microarray, higher = more signal.
A short description of test [7]: probe aShh binding to arrayed compounds – biochemical, biotinylated probe, 635/667 nm fluorescence, primary screen (AID 1114).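 Also: probe is biotin-labelled aShh protein from a stem cell growth factor screen; measures binding of labelled protein to compounds printed on the slide; score merges feature fluorescence at 667 nm with signal-to-noise.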 The following applies: small-molecule microarray, higher = more signal.
Test [8] in a line: probe aNog binding to arrayed compounds – biochemical, biotinylated probe, 635/667 nm fluorescence, primary screen (AID 1115).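 Also: probe is biotinylated aNog protein used at 0.15 µg/mL for 1 h at 4 C; z-score combines 667 nm fluorescence of each spot with its signal to noise.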 To be noted: small-molecule microarray, higher = more signal.
Test [9] deals with Torsin-1A-interacting protein 1 (Homo sapiens) (UniProt Q5JTV8). Briefly: compound microarray binding of lysate hLAP1 – cell lysate, small-molecule microarray, COS7 lysate, 635/667 nm fluorescence, primary screen (AID 1116). The following applies: 635 nm fluorescence, higher = more signal.
Torsin-1A-interacting protein 1 (Homo sapiens), sequence (Q5JTV8 whole entry, looked up): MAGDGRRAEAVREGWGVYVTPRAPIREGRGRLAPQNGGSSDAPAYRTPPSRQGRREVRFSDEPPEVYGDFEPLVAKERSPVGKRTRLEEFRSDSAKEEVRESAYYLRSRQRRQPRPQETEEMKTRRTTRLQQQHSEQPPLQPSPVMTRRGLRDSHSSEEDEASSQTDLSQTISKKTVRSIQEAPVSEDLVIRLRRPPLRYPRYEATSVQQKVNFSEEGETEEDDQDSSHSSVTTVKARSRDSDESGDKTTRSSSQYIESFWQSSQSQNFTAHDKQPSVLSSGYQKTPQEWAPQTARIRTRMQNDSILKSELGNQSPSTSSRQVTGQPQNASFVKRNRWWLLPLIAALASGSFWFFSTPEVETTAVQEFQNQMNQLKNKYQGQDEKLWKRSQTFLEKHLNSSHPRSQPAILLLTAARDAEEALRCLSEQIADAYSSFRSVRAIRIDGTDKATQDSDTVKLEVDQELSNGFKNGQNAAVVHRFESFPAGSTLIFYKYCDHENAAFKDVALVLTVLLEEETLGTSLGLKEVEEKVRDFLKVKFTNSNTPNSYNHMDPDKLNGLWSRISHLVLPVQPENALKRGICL
Test [10] has as its target Alpha-bungarotoxin (Bungarus multicinctus) (UniProt P60615). Briefly: compounds binding labelled alpha-BTX control protein – biochemical, small-molecule microarray, Alexa647 label, 635/667 nm fluorescence, artefact control for SMM control protein annotation, profiling panel (AID 1117). The following applies: alpha-BTX-A647 binding fluorescence, higher = more signal.
The next test has as its target Albumin (Bos taurus) (UniProt P02769). Briefly: compounds binding labelled BSA control protein – biochemical, small-molecule microarray, Alexa647 label, 635/667 nm fluorescence, artefact control for SMM control protein annotation, profiling panel (AID 1118).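 Also: score merges 667 nm emission intensity and signal-to-noise per printed compound spot.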 To be noted: BSA-A647 binding, fluorescence 635 nm, higher = more signal.
Test [11] can be described thus: probe aXIP binding to arrayed compounds – biochemical, NeuroSMM set, 635/667 nm fluorescence, primary screen (AID 1119).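 Also: probe is the protein aXip251-270 applied at 1 µg/mL to compound-printed slides; binding of probe to printed compounds measured as 667 nm fluorescence plus signal to noise.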 To be noted: small-molecule microarray, higher = more signal, called active from +8 up or from −8 down.
A short description of test [12]: probe aNOTCH3 binding on compound microarray – biochemical, small-molecule microarray, 635/667 nm fluorescence, primary screen (AID 1120).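 Also: probe is a biotin-tagged antibody raised against NOTCH3 rather than NOTCH3 protein; score merges spot fluorescence near 667 nm with spot signal to noise.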 To be noted: higher = more signal.
Test [13] can be described thus: probe aNOTCH2 binding on compound microarray – biochemical, small-molecule microarray, 635/667 nm fluorescence, primary screen (AID 1121).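 Also: score merges feature fluorescence read at 667 nm with its signal to noise.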 The following applies: higher = more signal.
Test [14] addresses Carbonic anhydrase 2 (Homo sapiens) (UniProt P00918). Briefly: compounds binding carbonic anhydrase 2 – biochemical, small-molecule microarray, Alexa647-labelled CAII, profiling panel (AID 1122). To be noted: CAII-A647 binding fluorescence, higher = more signal.
Test [15] is described as follows: COS7 lysate on small-molecule microarray, probe aHis, 635 nm (AID 1123).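 Also: z-score combines 667nm fluorescence intensity with signal-to-noise per printed compound spot.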 The following applies: COS7 cell lysate, fluorescence, higher = more signal.
A short description of test [16]: probe aLAP1 signal on lysate-treated microarray – cell lysate, small-molecule microarray, COS7 lysate, primary screen (AID 1124).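 Also: lysate comes from COS7 cells expressing LAP1 and is applied at 0.3 µg/mL; score merges spot fluorescence near 667 nm with signal-to-noise over triplicate slides.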 The following applies: probe aLAP1, fluorescence, higher = more signal.
In another test the test system is Sam68 (KHDRBS1). Put plainly: compounds binding KHDRBS1 protein – biochemical, small-molecule microarray, 635 nm fluorescence, primary screen (AID 1125).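 Also: score merges 667 nm channel intensity with signal to noise over triplicate slides.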 The following applies: higher = more signal.
Test [17] relates to Chordin-like protein 2 (CHRDL2). Put plainly: compounds binding chordin-like 2 – biochemical, small-molecule microarray, 635 nm fluorescence, primary screen (AID 1126).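 Also: printed compound slides probed with Chrdl2 protein at 4 µg/mL for 1 h at 4 C; score merges 667 nm emission intensity with signal to noise over three replicate slides.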 To be noted: fluorescence 635 nm, higher = more signal.
Test [18] concerns the target Concanavalin-A (Canavalia ensiformis) (UniProt P02866). Put plainly: compounds binding concanavalin A lectin – biochemical, small-molecule microarray, Alexa647 label, 635 nm, artefact control for SMM control protein annotation, primary screen (AID 1127).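 Also: z combines 667 nm emission intensity with signal-to-noise across three replicate slides.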 The following applies: ConA-A647 binding fluorescence, higher = more signal.

Albumin (Bos taurus), sequence (P02769 whole entry, looked up): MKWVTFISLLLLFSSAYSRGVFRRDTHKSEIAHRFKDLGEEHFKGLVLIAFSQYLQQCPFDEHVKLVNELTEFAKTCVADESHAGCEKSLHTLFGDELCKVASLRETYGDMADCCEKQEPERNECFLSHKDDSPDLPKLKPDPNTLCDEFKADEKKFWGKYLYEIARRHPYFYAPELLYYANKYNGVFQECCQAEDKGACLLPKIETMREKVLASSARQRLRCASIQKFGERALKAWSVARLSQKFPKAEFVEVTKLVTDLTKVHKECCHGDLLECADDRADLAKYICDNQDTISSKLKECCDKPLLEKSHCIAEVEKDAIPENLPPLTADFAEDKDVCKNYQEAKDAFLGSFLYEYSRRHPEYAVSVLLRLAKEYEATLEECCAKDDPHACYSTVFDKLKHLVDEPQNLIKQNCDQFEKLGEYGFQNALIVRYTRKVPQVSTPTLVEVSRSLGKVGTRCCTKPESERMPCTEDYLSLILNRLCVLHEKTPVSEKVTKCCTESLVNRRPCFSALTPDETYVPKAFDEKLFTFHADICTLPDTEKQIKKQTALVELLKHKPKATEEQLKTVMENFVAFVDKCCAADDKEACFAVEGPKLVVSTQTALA
Concanavalin-A (Canavalia ensiformis), sequence (P02866 whole entry, looked up): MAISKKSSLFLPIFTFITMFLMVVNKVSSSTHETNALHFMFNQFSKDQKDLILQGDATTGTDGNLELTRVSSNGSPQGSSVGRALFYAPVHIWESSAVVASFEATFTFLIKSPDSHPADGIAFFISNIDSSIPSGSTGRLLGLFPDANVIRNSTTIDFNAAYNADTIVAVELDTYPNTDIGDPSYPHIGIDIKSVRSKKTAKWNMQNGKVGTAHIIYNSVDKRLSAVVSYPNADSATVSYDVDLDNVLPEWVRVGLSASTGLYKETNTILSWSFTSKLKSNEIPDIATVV
Alpha-bungarotoxin (Bungarus multicinctus), sequence (P60615 whole entry, looked up): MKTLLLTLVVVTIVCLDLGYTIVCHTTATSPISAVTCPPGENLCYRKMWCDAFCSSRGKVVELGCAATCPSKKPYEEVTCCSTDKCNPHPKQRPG
Left-right determination factor 2 (Homo sapiens), sequence (O00292 whole entry, looked up): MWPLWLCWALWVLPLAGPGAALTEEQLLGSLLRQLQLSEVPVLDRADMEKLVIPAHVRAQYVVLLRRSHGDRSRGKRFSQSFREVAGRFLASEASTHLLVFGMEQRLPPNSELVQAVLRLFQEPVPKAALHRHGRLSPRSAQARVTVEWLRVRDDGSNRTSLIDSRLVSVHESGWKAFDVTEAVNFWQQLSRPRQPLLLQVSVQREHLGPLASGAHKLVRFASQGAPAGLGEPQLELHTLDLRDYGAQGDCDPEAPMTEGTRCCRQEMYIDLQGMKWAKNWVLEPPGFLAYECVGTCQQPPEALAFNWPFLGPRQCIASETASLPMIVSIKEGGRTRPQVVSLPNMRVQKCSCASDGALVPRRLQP

On to `Cc1ccc(S[C@]2(C(=O)O)CC(=O)N(Cc3ccccc3C(F)(F)F)[C@@H]2c2ccc(CO)cc2)cc1`, for which the composite z-score was 0.973 in test [1]; -0.587 in test [3]; -0.317 in test [4]; 0.228 in test [5]; -0.176 in test [6]; -0.138 in test [7]. The composite z-score in test [8] was -0.321; in test [9], 0.914; in test [10] it was -0.115; in the test with Albumin (Bos taurus), -0.283; in test [12] it was -0.128; in [13], -0.164. The composite z-score in [14] is 0.653; in test [15], 1.79; in test [16], -0.67; in the test on Sam68 (KHDRBS1) it was -0.298; in [17] it was -1.6; in test [18] it was -0.373. Also, the z-score in test [2] is 0.0788. In addition, the composite Z-score in test [11] is -0.612 (inactive).
Turning to `COC(=O)[C@H]1N=C(c2ccc(OCCCO)cc2)O[C@H]1c1ccccc1CN=[N+]=[N-]`, the composite z-score in test [1] was 1.05; in test [3], -1.16; in test [4], 0.452; in test [5], 0.516; in test [6], 0.0495; in [7], 0.105. Further, the composite z-score in test [8] was 1.64; in test [9] it was 0.431; in test [10], 0.534; in the test with Albumin (Bos taurus), 0.394; in test [12], 0.23; in test [13], -0.0174. For the same compound, the composite z-score in [14] was 0.41; in test [15], 1.78; in test [16], 0.427; in the test on Sam68 (KHDRBS1), 0.0826; in test [17], -0.935; in test [18], 0.8. For the same compound, the z-score in test [2] is -2.03. The composite Z-score in test [11] was -0.391 (inactive).
As to `C=CCNC(=O)[C@@H]1[C@H]2C(=O)O[C@H](c3ccccc3)[C@H](c3ccccc3)N2[C@H](c2ccc(O)cc2)[C@@]12C(=O)Nc1ccc(C#CCCO)cc12`, the composite z-score was -0.379 in test [1]; -0.144 in test [3]; -0.0464 in test [4]; 0.0653 in test [5]; -0.0792 in [6]; -0.484 in [7]. For the same compound, the composite z-score was -0.372 in test [8]; -0.275 in test [9]; -0.04 in [10]; 0.803 in the test with Albumin (Bos taurus); -0.186 in test [12]; -0.149 in [13]. In addition, the composite z-score in test [14] is 0.761; in test [15], 1.55; in test [16] it was 0.71; with Sam68 (KHDRBS1), 0.277; in test [17], -1.31; in [18], 0.0196. Further, the z-score in test [2] is -0.439. Further, the composite Z-score in test [11] was -0.588 (inactive).
As for `CCCCC(=C=CC[C@H](O)c1ccccc1OCCO)C[C@H](O)c1ccccn1`, the composite z-score in [1] is 0.0797; in test [3], 0.377; in test [4], -0.0455; in test [5], -0.351; in [6], -0.126; in test [7], -0.0769. The composite z-score was -0.388 in test [8]; 0.934 in [9]; 0.697 in test [10]; 0.0165 with Albumin (Bos taurus); 0.0311 in test [12]; -0.164 in test [13]. Besides, the composite z-score in test [14] is 0.557; in [15] it was -0.137; in test [16] it was 0.271; in the test with Sam68 (KHDRBS1) it was -0.0949; in test [17], 0.547; in test [18] it was 0.319. Further, the z-score in test [2] is -0.619. For the same compound, the composite Z-score in test [11] is -0.452 (inactive).
Consider `O=C1O[C@H](c2ccccc2)[C@H](c2ccccc2)N2[C@H]1[C@@H](C(=O)N1CCN(c3ncccn3)CC1)[C@]1(C(=O)Nc3ccc(C#CCCO)cc31)[C@H]2c1ccccc1OCCO`, for which the composite z-score was 1.02 in [1]; 0.708 in test [3]; 1.46 in test [4]; 0.12 in [5]; -0.091 in test [6]; 0.126 in test [7]. In addition, the composite z-score in test [8] is 0.576; in test [9], 0.453; in test [10], 1.77; with Albumin (Bos taurus), 0.759; in test [12] it was -0.0918; in test [13], -0.0533. The composite z-score is 0.556 in test [14]; 2.03 in [15]; 1.38 in test [16]; 1.3 with Sam68 (KHDRBS1); 0.231 in test [17]; 1.11 in test [18]. Besides, the z-score in test [2] is -1.49. The composite Z-score in test [11] is -0.215 (inactive).
On to `COC(=O)[C@]1(Cc2ccccc2N=[N+]=[N-])N=C(c2ccc(OCCCO)cc2)O[C@@H]1c1ccccc1`, for which the composite z-score in [1] was -0.296; in test [3], -0.96; in [4] it was 0.279; in test [5], 0.41; in test [6], 0.0831; in test [7], -0.111. The composite z-score is 0.534 in test [8]; 0.738 in test [9]; 0.41 in [10]; -0.274 in the test with Albumin (Bos taurus); 0.0773 in test [12]; -0.0487 in test [13]. In addition, the composite z-score in [14] was 0.412; in [15] it was 1.82; in [16], 0.225; with Sam68 (KHDRBS1) it was 0.622; in test [17] it was -1.1; in test [18], 0.458. Moreover, the z-score in test [2] is -3.3. In test [11], the composite Z-score is 0.747 (inactive).
For `O=c1c2ccc(Br)cc2nc(-c2ccccc2)n1Cc1cccc(O)c1`, the composite z-score in [1] was -0.128; in [3], 0.194; in test [4], 2.32; in test [5], 0.756; in test [6] it was 0.0438; in [7], -0.305. For the same compound, the composite z-score was -0.218 in [8]; 2.51 in test [9]; 1.8 in [10]; 0.757 with Albumin (Bos taurus); 0.103 in test [12]; 0.138 in test [13]. In addition, the composite z-score in test [14] is 0.711; in test [15], 1.46; in test [16] it was 1.3; with Sam68 (KHDRBS1), 0.772; in test [17], 0.182; in test [18], 0.988. Moreover, the z-score in [2] was -0.153. For the same compound, in test [11], the composite Z-score was 0.906 (inactive).
As to `O=C(N1CCOCC1)[C@@]1(CCS(=O)(=O)c2ccccc2)COC(c2ccc(OCCCO)cc2)=N1`, the composite z-score in test [1] was 0.901; in test [3], -1.21; in test [4] it was 1.25; in [5], 0.0541; in test [6], -0.124; in test [7], 0.314. In addition, the composite z-score is -0.824 in test [8]; 0.622 in test [9]; -0.422 in test [10]; 0.39 with Albumin (Bos taurus); -0.0073 in test [12]; -0.191 in [13]. The composite z-score in [14] was 0.704; in test [15] it was 2.45; in test [16] it was -0.0296; with Sam68 (KHDRBS1), 0.605; in [17] it was -0.034; in [18], -0.257. The z-score in test [2] was -1.18. Besides, the composite Z-score in [11] was 0.667 (inactive).
